Screening data (PubChem)
rCAG binder – r(CAG) repeat RNA binding | TO-PRO-1 dye displacement fluorescence | inhibition, % at 3 µM | actives 1.3% (n = 370,000);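 active = inhibition above the plate cutoff, the mean of all test compounds on that plate plus 3 SD, cut at about 35% in these data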;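 note: 0% = DMSO alone and 100% = 100 µM mitoxantrone as full dye displacement; higher means more dye released from RNA so lower well fluorescence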
ABHD5 PLIN5 PPI – blocks binding of human ABHD5 to perilipin-5; Q00G26+Q8WTS1; Split G. princeps luciferase complementation, luminescence, 4 h; inhibition, % at 4 µM; actives 0.78% (n = 360,000);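 active = inhibition above the mean inhibition across every tested compound plus 3 SD, cut at about 22% in these data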;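 note: 0% = DMSO only wells and the 100% control is not disclosed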
Rtt109 Vps75 – C. albicans Rtt109 histone acetyltransferase inhibition. Q5AAJ8. purified Rtt109/Vps75, ThioGlo CoA-SH fluorescence, 4 h. inhibition, % at 34.9 µM. actives 0.16% (n = 330,000). AID 540336;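 active = inhibition of at least 50% in every replicate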
PRMT1 FP inh – blocks human protein arginine methyltransferase 1; Q99873; recombinant PRMT1, activity-based probe fluorescence polarization; inhibition, % at 2.79 µM; actives 1.3% (n = 370,000); AID 652257;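 active = inhibition above about 21% made by adding two undisclosed values, limit read from the data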
ALR inh – blocks human ALR sulfhydryl oxidase activity; purified ALR, DTT oxidation, H2O2 HRP-luminol luminescence; AID 485317; actives 3.8% (n = 290,000); P55789; inhibition, % (concentration not given with the values);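 active = mean replicate inhibition above about 79%, with every replicate also reaching it, limit read from the data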
LANA-H2A inh – blocks KSHV LANA binding to histone H2A/H2B | Q9QR71 | cell-free LANA-H2A/H2B peptide, fluorescence polarization | inhibition, % (no concentration beside the values) | actives 0.6% (n = 320,000) | AID 2629; in the data active = inhibition mostly above about 10%, no sharp cut-off; inactive = mostly below about 6.7%
rCAG binder conf – r(CAG) RNA repeat binding, confirmation; shares compounds with rCAG binder; TO-PRO-1 dye displacement fluorescence; inhibition, % at 3 µM; actives 70% (n = 4,300);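 active = inhibition above a per-plate cutoff, the mean inhibition of sample wells plus 3 SD, cut at about 35% in these data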;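 note: loss of TO-PRO-1 fluorescence as compound displaces dye from 1x1 AA loop RNA; 0% = DMSO only wells and 100% = 100 µM mitoxantrone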
dCAG dye counter – counter-screen for rCAG RNA binders: DNA CAG dye complex inhibitors | shares compounds with rCAG binder | d(CAG) DNA oligo TO-PRO-1 dye displacement, fluorescence | inhibition, % at 3 µM | actives 94% (n = 4,300) | AID 652068;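 active = inhibition above its plate's cutoff, the mean test-well inhibition plus 3 SD, cut at about 4.8% in these data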;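 note: 0% = DNA dye mix with DMSO and 100% = 100 µM mitoxantrone; hits displace the dye from DNA and so lower well fluorescence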
dCAG dye DR – counter-screen for rCAG binders: inhibitors of DNA CAG TO-PRO-1 complex; DNA CAG/GTC duplex TO-PRO-1 dye displacement fluorescence; shares compounds with rCAG binder; actives 20% (n = 250); IC50, µM; AID 686960; in the data active = IC50 below about 10 µM
The depositor's hits bear a star; i = inactive; ? = inconclusive; . = not tested or not shown. An excerpt weighted towards active compounds, which were near 5.9% of everything screened.

SMILES | rCAG binder | ABHD5 PLIN5 PPI | Rtt109 Vps75 | PRMT1 FP inh | ALR inh | LANA-H2A inh | rCAG binder conf | dCAG dye counter | others
CC(=O)N1CCCN(C(=O)CN2C(=O)CC(C)(C)S(=O)(=O)c3ccccc32)CC1 | -1 | . | . | -2 | . | . | . | .
O=C(NNc1nc2c(F)cccc2s1)c1cc(=O)c2ccccc2o1 | 58* | -15 | -2 | 10 | . | 1 | 68* | 24*
COc1cccc2cc(C(C)=O)c(=O)oc12 | 2 | -8 | 7 | 1 | -3 | 1 | . | .
CCOC(=O)N/N=C\c1ccc(OC(=O)c2ccco2)cc1 | -1 | -6 | -8 | 5 | 7 | -3 | . | .
NS(=O)(=O)c1ccc(CCNC(=O)c2cc(-c3ccccc3)nc3ccccc23)cc1 | 8 | -1 | 1 | -2 | -14 | 6 | . | .
CC1(C(=O)NS(=O)(=O)c2ccc(F)cc2F)CCN1C(=O)CC(c1ccccc1)c1ccccc1 (stereo not drawn) | 38* | 2 | . | 3 | . | . | 33 | 5.8*
O=C1NC[C@H](CCCCN2C[C@H](Cc3ccccc3)N(CCc3ccc(O)cc3)C(=O)C2=O)N(CCc2ccccc2)C1=O | 1 | 3 | . | 4 | . | . | . | .
CCCCNC(=O)c1onc(CSc2cccc(Cl)c2)c1C(=O)O | 33 | -6 | 1 | 1 | 59 | 10 | . | .
Nc1ccc2c(O)cc(S(=O)(=O)O)cc2c1 | 87* | -46 | -1 | . | . | . | 34 | 9.7*
COCCNc1c2c(nc3c(-c4ccccc4)c(C)nn13)CCC2 | -9 | 1 | -11 | 2 | . | -5 | . | .
O=C(O)c1ccccc1C(=O)Nc1nc(-c2ccc3ccccc3c2)cs1 | 70* | 2 | 15 | 6 | 69 | -2 | 63* | 26*
Cc1ccc(-n2c(SCC(=O)c3ccc(O)c(O)c3)nnc2-c2ccccc2)cc1 | 39* | . | . | 19 | . | . | 37* | 15*
Cn1c(SCC(=O)Nc2ccc(S(=O)(=O)Nc3nccs3)cc2)nc2sc3c(c2c1=O)CCCC3 | 74* | . | . | 5 | . | . | 77* | 43*
COc1cc(C(=O)Nc2scc(-c3ccc(C)cc3)c2C(=O)O)cc(OC)c1OC | 50* | -1 | 3 | -1 | 7 | 0 | 76* | 39*
COC(=O)c1ccc(C(C2C(=O)CC(C)(C)CC2=O)C2C(=O)CC(C)(C)CC2=O)cc1 | 1 | 19 | 4 | 4 | 6 | 4 | . | .
COc1cc(/C=C2/SC(=S)N(CC(=O)O)C2=O)ccc1OC(=O)c1cccs1 | 60* | -2 | 37 | 10 | . | -3 | 72* | 34* | dCAG dye DR=i
COc1cc(/C=C2\SC(=S)N(CC(=O)O)C2=O)ccc1OS(=O)(=O)c1ccc(C)cc1 | 81* | 5 | 8 | 4 | 89* | -4 | 86* | 56*
Cc1ccc2[nH]c3c(c2c1)CCc1cn[nH]c1-3 | 47* | 3 | 27 | 12 | 99* | 3 | 5 | 5.0*
CCOC(=O)C1=NN(c2ccccc2)C(=O)/C1=C\c1ccc(N(C)C)cc1 | 61* | 6 | 4 | 3 | ? | -1 | 63* | 19*
CCc1nnc(NS(=O)(=O)c2ccc(NC(=O)c3ccc(S(=O)(=O)N(CC)CC)cc3)cc2)s1 | 76* | 4 | -3 | 2 | -3 | 1 | 67* | 29*
COc1ccc(Nc2nc(C(=O)N3CCc4cc(OC)c(OC)cc4C3)cs2)cc1 | -1 | 15 | . | 2 | -2 | -1 | . | .
COCc1cccc(-c2cc(C(=O)OC)c3n(c2=O)CCC3)c1 | 1 | . | . | 1 | . | . | . | .
